Test results published in PubChem BioAssay AID588463 (National Center for Advancing Translational Sciences (NCATS), 2011).
Hit rate of the full screen: of about 1,200 compounds, about 15 (1%) were called active. About 7% were inconclusive and are not listed. The call rests on the fitted dose curve; in most records, active means well fitted activation curve with a large enough effect; inconclusive means small, poorly fitted or top-dose-only effect; inactive means flat fitted curve, though single readings scatter. What follows is part of a selection rich in actives, with near analogues and random picks from the rest. A call without a number means that no potency is given here.

Molecular target: Beta-2 adrenergic receptor (Homo sapiens) (UniProt P07550)
Experiment: qHTS assay of beta-arrestin-biased ligands of beta2-adrenergic receptor: Hit Validation
Conditions: cell-based beta-arrestin recruitment to beta2AR; Potency: activation; series mostly up to 46.1 µM
Source text: The concept of biased agonism is an emerging concept of molecular pharmacology which proposes that seven transmembrane receptors (7TMRs) or G protein-coupled receptors (GPCRs), exist in multiple signaling conformations and complexes and that ligands (either agonists or antagonists) can induce signaling biased responses for distinct signal transduction cascades.
Furthermore, accumulating evidence over the last decade has drawn attention to a novel function of beta-arrestins as signal transducers that scaffold various signaling molecules upon activation of 7TMRs. […] This beta-arrestin-biased signaling presumably leads to distinct physiological outcomes from those by G protein activation.
Additionally, the active receptor conformations which […] on this beta-arrestin signaling are likely different from those activating G protein signaling
The goal of this screening project will be to discover and optimize novel beta-arrestin-biased ligands for beta2-AR signaling. A luminescent cell-based assay for beta2-AR-mediated agonism, known as the Tango assay, has been validated in which ligand binding of a recombinant beta2-AR and subsequent recruitment of a recombinant beta-arrestin lead to the release of the transcriptional activator tTA, which upregulates transcription of a tTA-responsive luciferase gene.
NIH Molecular Libraries Probe Production Network [MLPCN]
NIH Chemical Genomics Center [NCGC]
PI: Bryan Roth (UNC) and Bob Lefkowitz (Duke)
NCGC Assay Protocol Summary:
Tango cells were dispensed into white, solid, tissue-culture-treated 1536-well plates at 1500 cells/well in DMEM, containing 1% fetal bovine serum (FBS). Then, 23 nL of compounds or DMSO were delivered to each well using a pin tool. Plates were incubated at 37 degrees C, 5% CO2 for 18 hr. Then 2.5 uL luminescent substrate mix (in-house prepared: 150 mM Tris-Cl, pH 7.6, 3 mM MgCl2, 1% Triton X-100, 5 mM DTT, 0.5 mM CoA, 0.15 mM ATP, 0.44 mM D-luciferin, final concentrations) was added to each well. Plates were then incubated for 15 minutes at room temperature, and subsequently measured on a ViewLux plate reader for luminescent signal using a clear filter with a 10 second exposure and 2x binning. The %Activity was determined from the corrected luminescence values.
Concentration-response curves were fitted to the signals arising from the resulting luminescence. The concentration-effect curves were then classified based on curve quality (r2), response magnitude and degree of measured activity, and compounds were subsequently categorized based on their curve class.
Keywords: biased agonism, beta2-AR, beta-arrestin, GPCR, 7TMR, Tango, luminescence, MLSMR, MLPCN, NIH Roadmap, qHTS, NCGC

Sequence of Beta-2 adrenergic receptor (Homo sapiens) (P07550 whole entry, looked up): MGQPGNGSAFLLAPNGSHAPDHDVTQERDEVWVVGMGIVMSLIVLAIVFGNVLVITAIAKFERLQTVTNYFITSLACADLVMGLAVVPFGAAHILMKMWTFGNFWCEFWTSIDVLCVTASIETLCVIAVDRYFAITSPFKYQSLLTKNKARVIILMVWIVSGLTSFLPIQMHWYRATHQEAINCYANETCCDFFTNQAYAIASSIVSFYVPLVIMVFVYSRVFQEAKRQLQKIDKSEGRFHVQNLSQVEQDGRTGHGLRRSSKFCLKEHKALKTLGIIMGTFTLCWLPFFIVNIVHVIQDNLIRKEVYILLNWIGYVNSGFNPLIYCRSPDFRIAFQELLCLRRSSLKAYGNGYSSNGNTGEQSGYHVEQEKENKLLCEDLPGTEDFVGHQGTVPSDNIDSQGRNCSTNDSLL

Row | SMILES | Potency
1 | C/C(=N\NC(=S)NCc1ccccc1)c1ccc2ccccc2c1OC(F)F | inactive
2 | CCc1cc(=O)oc2cc3occ(C)c3cc12 | inactive
3 | COc1ccccc1NC(=S)N/N=C1\CC(C)(C)Oc2ccc(O)cc21 | inactive
4 | COCCNC(=S)NN=C1CCC(c2ccccc2)CC1 (configuration not stated) | inactive
5 | O=S1(=O)Nc2c(ccc3cccnc23)-c2ccccc21 | inactive
6 | COC(=O)N1C(=O)[C@@](c2ccc(OC)cc2)(C(C)C)N1C(=O)OC | inactive
7 | COc1ccc(CNc2nc(SCC(=O)NCc3ccco3)nc3ccccc23)cc1 | inactive
8 | CCOC(=O)c1c(C)[nH]c(N=Nc2ccc(C)cc2C)c1C | inactive
9 | COc1ccc2ccccc2c1/C=N/NC(=S)NCCN1CCOCC1 | inactive
10 | CCN(C(=O)Cn1c(Cl)nc2c1c(=O)n(C)c(=O)n2C)C1CCCCC1 | inactive
11 | CCOC(=O)n1c(=O)oc2cc(S(=O)(=O)N3CCCCC3)ccc21 | inactive
12 | FC(F)(F)c1cc(Nc2ccccc2)nc(-c2ccccn2)n1 | inactive
13 | COc1ccc(OC)c(CNC(=O)CCCc2cn(C)c3ccccc23)c1 | inactive
14 | CCOC(=O)C1CCN(Cc2cnc(Oc3ccc(N)cc3)s2)CC1 | inactive
15 | COc1ccc(NC(=S)Nc2ccccn2)c(OC)c1 | inactive
16 | CCOC(=O)C1CCN(C(=O)Nc2c(-c3ccccc3)noc2C)CC1 | inactive
17 | Cc1ccccc1OCC(=O)N/N=C/c1sc(=O)n(Cc2cccc(C(=O)O)c2)c1Cl | inactive
18 | Clc1ccc(OCc2nc(-c3ccccn3)n[nH]2)cc1 | inactive
19 | Cc1ccc(C)c(NC(=S)NNc2ccc(F)cc2F)c1 | inactive
20 | COc1ccc(N2C(=O)C3C(C2=O)C(C(=O)c2ccccc2)N2CCCC32)cc1 (configuration not stated) | inactive
21 | N#CC[C@H](Cc1ccccc1)N1CC[C@@H](O)CCC1=O | inactive
22 | CN=C(c1ccc(C)cc1)n1c(=S)nc(-c2ccc(C)cc2)n(C)c1=S | inactive
